Only some compounds are listed: those with a hit (about 7.2% of all), similar ones and a draw of the others.
Sm TGR inh = inhibitors of Schistosoma mansoni thioredoxin glutathione reductase; Potency, µM (highest dose often 114 µM), for inactives: top-dose activity change, negative = inhibition, hits mostly inhibitors; purified TGR, DTNB reduction, TNB absorbance 405 nm; 360,000 compounds, 3% hits; also: nearly all actives have a fitted effect of over 60% in size
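First, TGR (20 nM dispensed) and NADPH were mixed with compound. Second, a 15 min room-temperature incubation followed. Third, further NADPH and then DTNB were added to start the reaction. Finally, TNB absorbance was monitored kinetically.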
FMDV antiviral = foot and mouth disease virus antiviral activity. AID 1159524. FMDV antiviral cell-based qHTS. 410,000 compounds, 1.2% hits. Potency, µM (doses to about 57.9 µM), for the others: at the top dose activity change, negative = inhibition, usual class: inhibitors; calls by dose curve; tested in HEK293T cells; also: read-out not given here; nearly all actives have a fitted effect of over 45% in size
MARV entry inh = Marburg virus entry inhibition | Marburg virus pseudotyped entry inhibition, cell reporter | Potency, µM (top dose mostly 37.8 µM), for inactives: top-dose activity change, negative = inhibition, usual class: inhibitors | 300,000 compounds, 1.8% hits | AID 540276; calls by dose curve; tested in HEK293 cells
RE007 growth inh = less growth of the S. pombe RE007 Vpr strain. 360,000 compounds, 0.21% hits. S. pombe RE007 Vpr strain, BacTiter-Glo ATP luminescence, 24 h. Potency, µM (top dose mostly 92.2 µM), without a hit: at the top dose activity change, negative = less growth, usual class: inhibitors. AID 651644; active = well fitted falling curve with a large enough effect; inconclusive = small, poorly fitted or top-dose-only effect; inactive = no such curve, though single readings can be large or run the other way; also: nearly all actives have a fitted effect of over 50% in size
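Fission yeast strain RE007, carrying one chromosomally integrated HIV-1 vpr copy, was seeded at OD 0.01 in PMG+AL medium with 23 nL pinned compound. After 24 h at 30 °C and 99% humidity, viability was read by BacTiter-Glo luminescence.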
HCV inh = HCV inhibition | 340,000 compounds, 3.4% hits | AID 651820 | Potency, µM (top dose mostly 41.8 µM), without a hit: at the top dose activity change, negative = inhibition, usual class: inhibitors | Huh7.5.1 HCVcc-Cre infection, luciferase reporter, 44 h
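Infectious HCV cell culture screen: compound-treated cells (1,000/well, pre-plated 4 h) are infected with HCVcc-Cre at roughly 0.5 moi and grown 44 h. Infection is quantified by luciferase signal after 15 min substrate incubation at room temperature.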
LASV entry inh = inhibitors of Lassa virus binding or cell entry; Lassa virus pseudotype entry inhibition, cell reporter; 300,000 compounds, 1.2% hits; Potency, µM (highest dose often 37.9 µM), for the others: at the top dose activity change, negative = inhibition, usual class: inhibitors; AID 540256; calls by dose curve; tested in HEK293 cells; also: nearly all actives have a fitted effect of over 50% in size
Starred values were filed as active, the others as inactive; ? = inconclusive; nt = no result shown; [ ] = another dose, or the depositor's remark. Unless noted, calls follow the shape of the dose curve; as a rule, active = well fitted curve in the direction sought with a large enough effect; inconclusive = small, poorly fitted or top-dose-only effect, or another doubt; inactive = no such curve, though single readings can be large; an effect the other way counts as inactive or inconclusive. % is scaled to controls: 0 for no effect and ±100 for the full control effect; potency is read from the fitted curve at half-maximal effect.

SMILES | Sm TGR inh | FMDV antiviral | MARV entry inh | RE007 growth inh | HCV inh | LASV entry inh
O=C(O)CCc1ccc(-c2ccccc2)n1CC(=O)Nc1ccccc1C(F)(F)F | 40µM* | -18% | 1%[46.1 µM] | nt | nt | -1%[46.1 µM]
CCCN(CCC)C1CC(=O)N(Cc2ccccc2)C1=O (configuration not stated) | 10µM* | -7% | -21% | 14µM* | 3% | -3%
COc1ccccc1N1CCN(C(=O)/C=C/c2ccco2)CC1 | 50µM* | 20% | ? | 2% | 17% | ?
CNC(=O)COC(=O)c1cc(-c2ccco2)nc2ccccc12 | 2.8µM* | -3% | nt | -3% | -2% | nt
CC(=O)Oc1ccc(Oc2ccc(-c3noc(C)n3)cc2)cc1 | -8% | 22% | -7% | ? | ? | 3%
CCC(C(=O)NCc1ccccc1Cl)n1nc(C)c2sc3ccccc3c2c1=O (configuration not stated) | -10% | -1% | 5%[46.1 µM] | nt | nt | -8%[46.1 µM]
COc1ccc(OC)c(CN2CCN(C(=O)c3cc(S(=O)(=O)Nc4ccccc4OC)ccc3C)CC2)c1 | ? | -12% | ? | 1% | 14µM* | ?
COc1cc(C2CC(=O)Nc3c2c(=O)[nH]c2nc4ccccc4n32)ccc1O (configuration not stated) | 1% | 2% | 4%[46.1 µM] | nt | nt | 12%[46.1 µM]
COc1ccc(-c2noc(C3CCCN(C(=O)Nc4ccccc4)C3)n2)cc1 (configuration not stated) | 8% | 0% | nt | -20% | ? | nt
CCCCn1c(NCc2ccccc2O)nc2ccccc21 | 0% | 13% | nt | -11% | ? | nt
O=C(CN1C(=O)CCc2cc(S(=O)(=O)N3CCOCC3)ccc21)Nc1cccc(C(F)(F)F)c1 | -1% | 6% | nt | nt | nt | ?
CCc1c(C)nc2nncn2c1Nc1ccc(C(C)C)cc1 | -11% | -27% | ? | nt | nt | -9%[46.1 µM]
Cc1cc(C)nc(NC(=S)NC(=O)c2ccccc2)n1 | 27% | 20% | 7% | 4% | 3% | 21%
O=C1ON=C(c2ccccc2)/C1=C/c1ccc(OS(=O)(=O)c2ccccc2)cc1 | 8.9µM* | 32µM* | 9% | 2% | 0% | 12%
Cc1ccc(CCNC(=O)c2ccc3c(Cl)c4c(nc3c2)CCCC4)cc1 | -2% | 0% | 9%[46.1 µM] | nt | nt | -13%[46.1 µM]
COc1cccc(Cn2c(=O)c(-c3cccs3)nc3cnc(N4CCNCC4)nc32)c1 | nt | 13% | nt | nt | nt | nt
CCC1CCCCN1S(=O)(=O)c1ccc(NC(=O)c2cc(=O)c3c(C)cc(C)cc3o2)cc1 (configuration not stated) | 15% | -16% | -18%[46.1 µM] | nt | nt | 3%[46.1 µM]
CC(C)(C)c1ccc(C(=O)Nc2ccc(Oc3cccnc3)nc2)cc1 | -11% | 35µM* | 9% | -6% | 2.8µM* | ?
COc1ccc(CCNC(=O)c2cc(S(=O)(=O)N3CCC4(CC3)OCCO4)ccc2F)cc1OC | -11% | -30% | ? | -13% | 11µM* | ?
COc1cc(/C=C/C(=O)OCC(=O)c2c(N)n(C)c(=O)n(C)c2=O)ccc1OCC#N | 6% | -15% | 6.3µM* | -21% | ? | ?
O=C(N/N=C/c1ccc(-c2cccc([N+](=O)[O-])c2)o1)[C@H]1C[C@@H]1c1ccccc1 | -8% | -22% | 4% | -6% | ? | 4µM*
CC(=O)OCC1(C)CN(c2ccccc2)N(C(C)=O)C1=O (configuration not stated) | 0% | 3% | nt | -6% | -9% | nt
Cc1cccc(N2CCN(C(=O)c3c(-c4ccccc4)noc3C)CC2)c1C | 0% | ? | 2.5µM* | 8% | ? | ?
O=c1cc(CO)oc(C(Nc2ccccn2)c2ccc(F)cc2)c1O (configuration not stated) | 2.5µM* | -3% | 6% | -12% | -20% | 4%
Cc1ccc(F)cc1NC(=O)Cn1c(C)cc(C)c(C#N)c1=O | 2% | -11% | nt | nt | nt | 13%[46.1 µM]
SMILES | Sm TGR inh | FMDV antiviral | MARV entry inh | RE007 growth inh | HCV inh | LASV entry inh
c1ccc2c(c1)CN1C(=N2)COc2ccccc2C1c1nc2ccccc2[nH]1 (configuration not stated) | nt | 22% | nt | -12% | nt | nt
COc1ccc(C2C(C(=O)N3CCCCC3)CCC(=O)N2c2cc(OC)c(OC)c(OC)c2)cc1 (configuration not stated) | -4% | -18% | 11% | -21% | 2% | 7.3µM*
O=S(=O)(c1ccc(Cl)cc1)c1snnc1-c1ccccc1 | 13µM* | 10µM* | 16µM* | -20% | 13µM* | ?
Cc1ccc(S(=O)(=O)c2nc(-c3ccco3)oc2SCC(=O)NCC2CCCO2)cc1 (configuration not stated) | 35µM* | nt | -1% | 2% | ? | 15%
O=C1ON=C(c2cccc([N+](=O)[O-])c2)/C1=C/c1ccc(O)cc1 | 10µM* | ? | ? | -6% | 11% | 6%
O=C(/C=C/c1ccccc1)CC(O)(c1ccccc1)C(F)(F)F (configuration not stated) | 28µM* | nt | ? | -16% | ? | ?
Cc1ncc2c(c1CNC(=O)/C=C/c1cccs1)CCN(C(=O)c1cc(C(C)C)on1)C2 | nt | -9% | nt | nt | nt | nt
COc1cc2cc(CCCOC(=O)c3ccc(C(F)(F)F)cc3)oc(=O)c2cc1OC | -32% | -3% | nt | -7% | 0% | nt
C#CCCCO/N=C1/C[C@@H](O)[C@@H](O)[C@@H]2[C@@H]3C(=O)N(Cc4ccccc4)C(=O)[C@H]3CC[C@H]12 | nt | nt | 11%[14.2 µM] | nt | nt | nt
CCOC(=O)C1=C(C)N=c2s/c(=C3/C(=O)Nc4ccccc43)c(=O)n2C1c1ccc(C)cc1 (configuration not stated) | 20µM* | -18% | 0% | -7% | -9% | -23%
CCCN1C(=O)/C(=C/c2ccco2)SC1=Nc1ccc(OC)cc1 | 50µM* | ? | -3% | -15% | ? | ?
CCOC(=O)N1CCN(Cc2ccc3c(c2)CN(C(=O)c2cc(-c4ccccc4)on2)CCO3)CC1 | nt | 28µM* | nt | nt | nt | nt
Cc1occc1-c1nnc(SCC(=O)N2CCCc3ccccc32)n1Cc1ccco1 | 40µM* | -10% | -1% | 8% | 21% | -5%
CCOc1ccc(N2C(=O)CC(NCCNc3ccc([N+](=O)[O-])cn3)C2=O)cc1 (configuration not stated) | 7.1µM* | -21% | ? | -19% | 4% | ?

Screening data (PubChem)
